Data reported in paper PMC12136788.
Substitutions are numbered along the chain they refer to. The full ranking holds about 24,000 sequences; the median of “enrichment r” is about 0.99, and the highest 2% start at about 3.7. What follows is part of a selection rich in the highest values, with near analogues and random picks from the rest.

T1: UNK ZnF1-3 (human, UniProt Q9C0B0 31-174)
T1 sequence: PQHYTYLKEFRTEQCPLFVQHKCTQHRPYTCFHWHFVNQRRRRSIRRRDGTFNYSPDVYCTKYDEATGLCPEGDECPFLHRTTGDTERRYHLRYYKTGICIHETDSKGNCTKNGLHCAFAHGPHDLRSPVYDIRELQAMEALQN

B1: chr8:59488481:59488482:+_ENSG00000137575_ENST00000447182|hu_mus|motif|central (ssRNA)
RNA: GGGAGUUCUACAGUCCGACGAUCUCCAGCAUCGUUACCUGUCACAGGUGCUACCAUAUAGUUCACACUGGAUGGUCUUGCGGCCAACCCUUGUGCUGGUGCUCCAGAGACCAUGGGCAUGCUCUCACAUAUUUCAGCUUCAUUCAACAGAGGAUUGAGCAUCA
B2: chr11:77340908:77340909:-_ENSG00000074201_ENST00000525064|hu_hu|hu_hu_hu_mus_True|8_108 (ssRNA)
RNA: GGGAGUUCUACAGUCCGACGAUCGUUUCGGUCCCUGGACACCGCAUGUAAACUAAUGGUGGGGUAUUCCAGUGAGAAUCCUAAUCCCGAACCAUCUAACCAGGACAGGCGGCUCUCCGCGAUGUAAAGGGUACCAGUGCCGAGCAACAGAGGAUUGAGCAUCA
B3: chr3:119217614:119217615:+_ENSG00000113845_ENST00000264244|hu_hu|FALSE|FALSE (ssRNA)
RNA: GGGAGUUCUACAGUCCGACGAUCCUCUACAGAGAAAGCUCCGCGGUGCCGGUGGCGGCACCUCCAUGGCCUUCUCUCGACCUACGGACAAACUUGAGCGCUCAGGACUUCAAGUCCUCGCGGACGUGCCGCGGGAGAGCGUAACAACAGAGGAUUGAGCAUCA
B4: 60766971_60767091_3885_CDS_ENSG00000011028_ENST00000303375|human|control|control (ssRNA)
RNA: GGGAGUUCUACAGUCCGACGAUCCGUGCGCAGCCCUCGGGCAGCCUGCGUGAGGAAGGCCUGGGUGUAGGGGUCGGGCACGUAGGCCAGGCUGGCAUUGCGGCUCUCACACAGCAGGAGGGCAUCGUGCCAGCGCAGCGGCUUCAACAGAGGAUUGAGCAUCA
B5: 193603509_193603629_2668_3pUTR_ENSMUSG00000026623_ENSMUST00000110855|mouse|control|control (ssRNA)
RNA: GGGAGUUCUACAGUCCGACGAUCUAAAUCACAUGAACAAAAGGACAAAUCUUUCAAAAGGUUUCUACGAUGAACAGAAACUUGCUUGGCUUUGCCCUCUUAGAAGACGACUGGAAGAGACUGGGAAGUGUUUUUGAGCUGCUGCAACAGAGGAUUGAGCAUCA
B6: chr12:55960871:55960872:-_ENSMUSG00000062929_ENSMUST00000078124|mus_mus|motif|central (ssRNA)
RNA: GGGAGUUCUACAGUCCGACGAUCUACUAAGCUUUAAGACUGCUAUACGAUUUUUUUUUCCCAAUUCAUUUUGGAAAAGCGGUGAAGGAACUGUGGCUGAGACAAACAUUCCUAAACAUCACAAUCAUCAUUAACCUUCGAAUGCAACAGAGGAUUGAGCAUCA
B7: chr1:66459500:66459501:+_ENSMUSG00000015222_ENSMUST00000114013|mus_hu|motif|central (ssRNA)
RNA: GGGAGUUCUACAGUCCGACGAUCUAAAAAGGCAGGGGCAAAGGGCGAUGUUUCUGUAACUAUUUCAUUCUUCAUGACAUCGGAAGGAAGAGUGAAGCUUCCCCCUUGAAAGGGACUUGGCAUGGGAGAAUCAAACUGUUUCCCCAACAGAGGAUUGAGCAUCA
B8: chr17:26793470:26793471:+_ENSMUSG00000001576_ENSMUST00000167662|mus_mus|FALSE|FALSE (ssRNA)
RNA: GGGAGUUCUACAGUCCGACGAUCAUUGGAAUCAGAGGAAAAAUUACAAAUGGCAGAGAAUCCAGCUACCCAUAAGAGACUAUUUAAGAAAAACAAAACCAAAACCAAACAAAAACAAAAAACCCCAAAACUUCCUACUGCAGGCAACAGAGGAUUGAGCAUCA
B9: chr22:38881817:38881818:-_ENSG00000100201_ENST00000396821|hu_hu|FALSE|FALSE (ssRNA)
RNA: GGGAGUUCUACAGUCCGACGAUCUUAUUCCAGACUGGAUCAUUUUGGUGGGCAGAAGAAACCUGGCAGUGAAUUCUAACUAAUCUGCAUGAAAAGACAAAUCACGAUGGUUGGGGGGAAAAAUUAAAAAAAAAAAAAGAAAAACAACAGAGGAUUGAGCAUCA
B10: chr12:39763582:39763583:-_ENSG00000139116_ENST00000544797|hu_hu|FALSE|FALSE (ssRNA)
RNA: GGGAGUUCUACAGUCCGACGAUCCUCUAAGAAUUGGGCAUUCACUUUAAAAUCUGGAGCAGGAAGCCCAUUUUUAAUUGCUAUGUGUUUUUUUUCUUCAAUACUCUUAAAAAGGUGUUUAACAGCUCGAGAAAUAAUACCCAGCAACAGAGGAUUGAGCAUCA
B11: 36507729_36507849_895_3pUTR_ENSMUSG00000043671_ENSMUST00000051377|mouse|control|control (ssRNA)
RNA: GGGAGUUCUACAGUCCGACGAUCGAAAGAGGCUGUAAAUUUGGUCUCAGGAAGUAGGUAAUUGCUGCAAUCUGAAUUGCAAAAAAAGGCAGAGCCCAGUUCUCCCUCAGCGGGAUGGUAAACUCGACUCUUGUGGUGUCUAUUCAACAGAGGAUUGAGCAUCA
B12: 87419285_87419405_2552_3pUTR_ENSMUSG00000028496_ENSMUST00000078090|mouse|control|control (ssRNA)
RNA: GGGAGUUCUACAGUCCGACGAUCGAAAAUCAAGGUGGCUAUUUGGUCCCCCCAGUUGGUAACUAUGUCCUGGAACUGGGAAAACAAAGAUGGAAACCAUAGACUGCAACAAGUUAAAGGACCUGGGAAGAGUUGGUGGAAAGUCAACAGAGGAUUGAGCAUCA
B13: chr16:45711415:45711416:-_ENSMUSG00000022658_ENSMUST00000096057|mus_hu|FALSE|FALSE (ssRNA)
RNA: GGGAGUUCUACAGUCCGACGAUCUUAUUAGGUGCAUUCUAUAAGUUGAAGAGGAGAAUUUUUGGCAAAUAAAUAAAUAAAUAAAUAAAUAAUCAAACAGAGACUCUGGGGCCCGAGGAGCUCAGGAAAACGGAAGCGGAGUCUCAACAGAGGAUUGAGCAUCA
B14: chr22:38881817:38881818:-_ENSG00000100201_ENST00000396821|hu_hu|motif|central (ssRNA)
RNA: B9 RNA with U76G, A77G, U80G, A81G
B15: chr14:89338683:89338684:+_ENSG00000165533_ENST00000346301|hu_hu|hu_hu_hu_mus_False|58_68 (ssRNA)
RNA: GGGAGUUCUACAGUCCGACGAUCGUGGUUGUUGUGGACCAGGGCCAGCCUGAAGCAUUGGUGGGCCAAAUUUGUAUCUCCUAUUCCCACAGCUAUGUGCCCCAGGUUGUACCAGACAUCAGCUGCCUCUUCUUCAUUUUCAGCCAACAGAGGAUUGAGCAUCA
B16: chr9:109937893:109937894:+_ENSMUSG00000032479_ENSMUST00000165876|mus_mus|motif|central (ssRNA)
RNA: GGGAGUUCUACAGUCCGACGAUCUUCACGUGGUUUUUCUUCAGUCUGUACAGUUCCUUUGUCUUUAAUUGGAACUGUUGCGGCUUUUGUUUCCAAGGGCAGUGCAAGAUCGGAGGCUGGAGCCAUGCUGUUGUCCACAAUCAGCAACAGAGGAUUGAGCAUCA
B17: 126495366_126496508_792_3pUTR_ENSMUSG00000040502_ENSMUST00000040307|mouse|control|control (ssRNA)
RNA: GGGAGUUCUACAGUCCGACGAUCAUUAGGCAGGGUUGGUGUGUGCAACGCACUGAGCCGUCACAGCGGCAAGGGCUCAGGAGCUCCCCCUGCUCCGGGCCUUGGAAGCAGAUCCUGCACUGGGGGGUUCGGAGCCCACUGUCCCAACAGAGGAUUGAGCAUCA
B18: chr7:149838571:149838572:-_ENSMUSG00000048583_ENSMUST00000000033|mus_mus|motif|central (ssRNA)
RNA: GGGAGUUCUACAGUCCGACGAUCCAUGUAUCACUUGGCAGUGCCAUCUCCUUAUCUGGCCAAACUUAUUCUACACUGGCGGGUCAUUGGUCCUCAUGGCGGGGGUGGUUGGGGAGCACCGGGCUCACCAUGUGGACAGGUGCUCAACAGAGGAUUGAGCAUCA
B19: chr6:74304526:74304527:-_ENSG00000119899_ENST00000355773|hu_mus|motif|central (ssRNA)
RNA: GGGAGUUCUACAGUCCGACGAUCCAAGUUUAUCAGUGUGUGUGUGUGUGUGUGUGUCCAUUUCAGCUUCAUUUCCGGUGCCCUUACCUUAUAUCAUACUGCCUUUCCUGCAGCCUGAUAUGUGAACCCAGUAUACGGCCUGGCCAACAGAGGAUUGAGCAUCA
B20: chr4:57314706:57314707:+_ENSG00000128050_ENST00000264221|hu_mus|hu_hu_hu_mus_True|88_98 (ssRNA)
RNA: GGGAGUUCUACAGUCCGACGAUCCAGAAUUUCAAAAAUAGCCUGUGUAGCAUGACUCAUGAUGUCCACUUCAGUCUGCCCUAUAACAAGGCCAGCAAAACAGAAUUUUGCAGCAAUGAGUUGCUCCUCAGACCACUGUGGAUCCAACAGAGGAUUGAGCAUCA
B21: chr5:137088537:137088538:-_ENSG00000177733_ENST00000314940|hu_hu|FALSE|FALSE (ssRNA)
RNA: GGGAGUUCUACAGUCCGACGAUCCAGCAAGUUCACUCCCUCCCUCCCCCCAAAAAACACAAAUUAAAACAAGACAUUUUGCUAGUAUAAAAACGACCAAGGUCCAAGUAAUAAUAAAAAAAUAGAGUCCAUCAAUGACUGUAACAACAGAGGAUUGAGCAUCA
B22: chr9:15470827:15470828:-_ENSG00000164985_ENST00000397519|hu_hu|motif|central (ssRNA)
RNA: GGGAGUUCUACAGUCCGACGAUCGAAUGUCAAGAGAAGGGCCCCAUUCUCAGGGAUAUAACUGCUAUUCCAGUUUAAUAACGGGCUUCAAAACAAAAUGAAUUUUUAUAUUUUCUAGAUGAAUAAUGUACAACCACCAUCUUCCAACAGAGGAUUGAGCAUCA
B23: chr5:137088537:137088538:-_ENSG00000177733_ENST00000314940|hu_mus|FALSE|FALSE (ssRNA)
RNA: GGGAGUUCUACAGUCCGACGAUCUCCCGCCCGCCCACCCGCCCCCCCAAAAAACACAAAUUAAAACAAGACAUUUUUUUGCUAGUAUAAAAACGACCAAGGUCCAAGUAAUAAUAAAAAAAUAGAGUCCAUCAAUGACUGUAACAACAGAGGAUUGAGCAUCA
B24: chr5:137088537:137088538:-_ENSG00000177733_ENST00000314940|hu_hu|motif|central (ssRNA)
RNA: B21 RNA with U82G, A83G
B25: chr4:57314706:57314707:+_ENSG00000128050_ENST00000264221|hu_mus|hu_hu_hu_mus_True|48_88 (ssRNA)
RNA: B20 RNA with C42U, G90U
B26: chr5:137088537:137088538:-_ENSG00000177733_ENST00000314940|hu_mus|motif|central (ssRNA)
RNA: B23 RNA with U82G, A83G

These binders were tested against T1, UNK ZnF1-3 (assay: nsRBNS (natural sequence RNA bind-n-seq); RBNS binding buffer (assumed for nsRBNS): 25 mM Tris pH 7.5, 150 mM KCl, 3 mM MgCl2, 0.01% Triton X-100, 500 ug/ml BSA, 20 U/ml SUPERase-In, 4 C; UNK is unkempt and MSI1 is Musashi-1; names of the RNAs are library labels; protein concentration not given here; high values mean tight binding).
With B1 the binding signal was 0.558 enrichment R.
B2 showed a binding signal of 1.38 enrichment R.
For B3, the binding signal was 0.297 enrichment R.
B4 was tested, and the binding signal was 0.311 enrichment R.
B5 was tested, and the binding signal was 1.27 enrichment R.
Work on B6 yielded a binding signal of 0.982 enrichment R.
B7 showed a binding signal of 0.819 enrichment R.
For B8, the binding signal was 3.74 enrichment R.
Work on B9 yielded a binding signal of 11.1 enrichment R.
B10 was tested, and the binding signal was 2.47 enrichment R.
B11 showed a binding signal of 0.793 enrichment R.
B12 was tested, and the binding signal was 1.56 enrichment R.
B13 was tested, and the binding signal was 13.2 enrichment R.
Work on B14 yielded a binding signal of 13.5 enrichment R.
Binder B15 has a binding signal of 0.84 enrichment R.
In the case of B16, the binding signal is reported as 0.462 enrichment R.
In the case of B17, the binding signal is reported as 0.848 enrichment R.
Work on B18 yielded a binding signal of 0.781 enrichment R.
Binder B19 has a binding signal of 0.616 enrichment R.
B20 showed a binding signal of 0.943 enrichment R.
Binder B21 has a binding signal of 5.73 enrichment R.
B22 gave a binding signal of 1.6 enrichment R.
With B23 the binding signal was 9.05 enrichment R.
For B24, the binding signal was 6.14 enrichment R.
For B25, the binding signal was 0.922 enrichment R.
For B26, the binding signal was 3.51 enrichment R.
